# Test results published in the supplement of paper PMC6522484.
# ± gives the standard deviation of the averaged measurements.
# Columns and labels:
# DLD1 [1] = test: cell viability (CellTiter-Glo) relative to plate median (fraction of plate median); higher = more viable cells; conditions: 5 µM; treatment time 24 h; reporter: 7TFP
# Summary of the method: (§1)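 Luminescence, normalised well by well to the plate median, is tabulated as a mean of independent replicates. There were two replicates, run on colorectal cancer lines stably transduced with lentiviral TCF/Wnt firefly luciferase reporters and dosed with library compounds at a final 5 µM for 24 h. Readouts were firefly luciferase or CellTiterGlo on parallel plates.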
# HCT116 = test: as above; conditions: 5 µM; treatment time 24 h; reporter: TCF4/Wnt
# Summary of the method: as §1
# SW480 [2] = test: as above; conditions: 5 µM; treatment time 24 h; reporter: 7TFP
# Summary of the method: as §1
# DLD1 [3] = test: TCF/Wnt firefly luciferase reporter signal relative to plate median (fraction of plate median); higher = higher Wnt reporter signal; conditions: 5 µM; treatment time 24 h; reporter: 7TFP
# Summary of the method: as §1
# SW480 [4] = test: as above; conditions: 5 µM; treatment time 24 h; reporter: 7TFP
# Summary of the method: as §1
Compound,cell viability (DLD1 [1]),cell viability (HCT116),cell viability (SW480 [2]),TCF/Wnt firefly luciferase reporter signal (DLD1 [3]),TCF/Wnt firefly luciferase reporter signal (SW480 [4])
Oc1ncnc2[nH]ncc12,0.939 ± 0.063,1.05 ± 0.12,1.07 ± 0.057,1.03,0.961 ± 0.11
S=P(N1CC1)(N1CC1)N1CC1,0.975 ± 0.036,0.928 ± 0.017,1.01 ± 0.03,0.975 ± 0.03,0.93 ± 0.021
O=C(O)CCCCCCCC(=O)O,1.01 ± 0.014,1.11 ± 0.11,1.09 ± 0.021,1.16 ± 0.13,1.01 ± 0.084
Clc1ccc(C(c2ccccc2Cl)C(Cl)Cl)cc1 (stereo not given),0.937 ± 0.013,0.895 ± 0.15,0.981 ± 0.041,1.11 ± 0.021,1.03 ± 0.17
C#C[C@]1(O)CC[C@H]2[C@@H]3CCC4=C(CCC(=O)C4)[C@H]3CC[C@@]21C,0.905 ± 0.022,0.974 ± 0.14,0.913 ± 0.014,1.07 ± 0.13,1.07 ± 0.057
COc1ccc(-c2oc3cc(OC)c(OC)c(OC)c3c(=O)c2OC)cc1,0.978 ± 0.06,0.918 ± 0.06,1.02 ± 0.021,1.055 ± 0.0071,0.917 ± 0.087
C(=C\c1ccccc1)/CN1CCN(C(c2ccccc2)c2ccccc2)CC1,0.989 ± 0.072,1.09 ± 0.021,1.035 ± 0.0071,1.17 ± 0.11,0.936 ± 0.15
C=C(C)[C@@H]1C[C@H](O)[C@]2(C(=O)O)CC[C@]3(C)[C@H](C[C@H]4OC(=O)C[C@@H](O)[C@]5(C)[C@@H]4[C@@]3(C)CC[C@H]5C(=C)C)[C@@H]12 [22alpha-hydroxychiisanogenin (11)],0.883 ± 0.21,0.884 ± 0.14,0.984 ± 0.094,0.859 ± 0.2,0.922 ± 0.017
CC[C@H]1OC(=O)C[C@@H](O)[C@H](C)[C@@H](O[C@@H]2O[C@H](C)[C@@H](O)[C@H](N(C)C)[C@H]2O)[C@@H](CCN2C[C@H](C)C[C@H](C)C2)C[C@@H](C)C(=O)/C=C/C(C)=C/[C@@H]1CO[C@@H]1O[C@H](C)[C@@H](O)[C@@H](OC)[C@H]1OC,0.981 ± 0.041,1.1 ± 0.05,0.972 ± 0.021,1.02 ± 0.077,1.09 ± 0.064
CC1(C)C(=O)[C@H]2C[C@]3(O)C4=CC(=O)O[C@@H](c5ccoc5)[C@@]4(C)CCC3[C@](C)(C2=O)[C@H]1CC(=O)O (stereo not given in full),1.085 ± 0.0071,1.1 ± 0.064,1.05 ± 0.028,1.11 ± 0.099,0.972 ± 0.083
CCc1cn([C@H]2C[C@H](O)[C@@H](CO)O2)c(=O)[nH]c1=O,0.9885 ± 0.0021,0.968 ± 0.073,1.01 ± 0.023,1.03 ± 0.14,1.08 ± 0.085
CCOC(=O)c1ccc(O)cc1,0.925 ± 0.019,0.89 ± 0.056,1.004 ± 0.0078,1.01,0.998 ± 0.059
Cc1cc(CC(=O)O)n(C)c1C(=O)c1ccc(Cl)cc1,1.07 ± 0.035,0.999 ± 0.03,1.05,1.12 ± 0.24,0.97 ± 0.13
C=C[C@]1(C)C=C2C(=O)[C@@]3(O)OC(=O)[C@@]4(CCCC(C)(C)[C@H]34)[C@@]2(O)CC1 [Sphaeropsidin A],0.898 ± 0.16,0.973 ± 0.067,0.952 ± 0.015,0.938 ± 0.086,1.05 ± 0.19
CC(C)(CO)C(O)C(=O)NCCCO (stereo not given),1.05 ± 0.16,1.06 ± 0.028,1.07 ± 0.064,0.992 ± 0.068,0.978 ± 0.074
C[C@@H]1O[C@@H](O[C@H]2[C@H](Oc3cc(O)c4c(c3)O[C@H](c3ccc(O)cc3)CC4=O)O[C@H](CO)[C@@H](O)[C@@H]2O)[C@H](O)[C@H](O)[C@H]1O,1.07 ± 0.042,0.916 ± 0.11,0.975 ± 0.02,0.992 ± 0.24,1.01 ± 0.16
C#C[C@]1(OC(C)=O)CC[C@H]2[C@@H]3CCC4=CC(=NO)CC[C@@H]4[C@H]3CC[C@@]21CC (mixture of isomers),1 ± 0.057,1.025 ± 0.0071,0.98 ± 0.025,1.055 ± 0.0071,0.97 ± 0.04
COC(=O)c1c(OC)cc2c(c1C)Oc1c(Cl)c(OC(C)=O)c(Cl)c(C)c1C(=O)O2,0.935 ± 0.028,1.02 ± 0.088,0.9875 ± 0.0064,1.03 ± 0.042,0.968 ± 0.02
CNc1ccccc1C(=O)N1CCc2c([nH]c3ccccc23)C1=O,1.03 ± 0.043,0.996 ± 0.1,0.994 ± 0.0085,1.14,1.09 ± 0.14
O=C(CCBr)N1CCN(C(=O)CCBr)CC1,1.07 ± 0.042,1.035 ± 0.0071,1.025 ± 0.0071,1.03 ± 0.12,1.01 ± 0.019
Cc1ccsc1/C=C/C1=NCCCN1C,0.843 ± 0.058,0.864 ± 0.044,0.9765 ± 0.00071,1.04 ± 0.021,1 ± 0.083
C[C@]1(O)CC(=O)c2c(ccc3c2C(=O)c2cccc(O)c2C3=O)C1 [Tetrangomycin; Benzanthramycin; LL-AE-705-Y],0.822 ± 0.019,0.978 ± 0.14,1 ± 0.067,0.853 ± 0.065,1.01 ± 0.045
"CC(=O)c1oc2cc3[nH]c(=O)cc(C)c3cc2c1C [2-Acetyl-3,5-dimethylfuro[3,2-g]quinolin-7-one (VFT-05)]",0.8435 ± 0.0035,0.998 ± 0.059,0.885 ± 0.0092,0.8825 ± 0.0035,0.979 ± 0.072
CC1(C)S[C@@H]2[C@H](N3C(=O)[C@@H](c4ccccc4)NC3(C)C)C(=O)N2[C@H]1C(=O)O,1.05 ± 0.079,1.055 ± 0.0071,1.08 ± 0.071,1.15 ± 0.042,1.09 ± 0.014
C=C[C@H]1CN2CC[C@H]1C[C@@H]2[C@@H](O)c1ccnc2ccc(OC)cc12,0.963 ± 0.052,0.966 ± 0.042,0.977 ± 0.047,1.21 ± 0.14,0.933 ± 0.021
Oc1c(I)cc(Cl)c2cccnc12,1.06 ± 0.21,0.949 ± 0.12,1.13 ± 0.042,1.2 ± 0.27,1.14 ± 0.11

Compound,cell viability (DLD1 [1]),cell viability (HCT116),cell viability (SW480 [2]),TCF/Wnt firefly luciferase reporter signal (DLD1 [3]),TCF/Wnt firefly luciferase reporter signal (SW480 [4])
CC(=O)N[C@@H](CC(=O)N[C@@H](CCC(=O)O)C(=O)O)C(=O)O,1.01 ± 0.014,1.055 ± 0.0071,0.925 ± 0.011,0.958 ± 0.088,0.988 ± 0.032
S=c1[nH]cnc2nc[nH]c12,0.733 ± 0.044,0.989 ± 0.1,0.932 ± 0.012,1.22,1.03 ± 0.021
CCCNC(=O)NS(=O)(=O)c1ccc(Cl)cc1,1.03 ± 0.11,0.991 ± 0.042,1.07 ± 0.2,0.968 ± 0.013,0.945 ± 0.016
CC1(C)C2CC(=O)O[C@@]3(C)C4=CC(=O)O[C@@H](c5ccoc5)[C@]4(C)CCC3[C@@]2(C)C=C[C@H]1O (stereo not given in full),0.95 ± 0.065,1.03 ± 0.047,0.993 ± 0.024,1.05 ± 0.11,1.04 ± 0.16
NC[C@H]1O[C@H](O[C@H]2[C@H](O[C@@H]3O[C@H](CO)[C@@H](O)[C@H]3O)[C@@H](O)[C@H](N)C[C@@H]2N)[C@H](N)[C@@H](O)[C@@H]1O,0.955 ± 0.018,0.996 ± 0.0014,0.962 ± 0.0014,1.04 ± 0.057,0.994 ± 0.023
CNCCCC12CCC(c3ccccc31)c1ccccc12,1.07 ± 0.085,1.085 ± 0.0071,1.07 ± 0.071,1.04 ± 0.035,1.1 ± 0.042
CC1(C)O[C@@H]2C[C@H]3[C@@H]4CCC5=CC(=O)C=C[C@]5(C)[C@@]4(F)[C@@H](O)C[C@]3(C)[C@]2(C(=O)CO)O1,0.955 ± 0.027,0.965 ± 0.024,1.03 ± 0.042,1.09 ± 0.021,0.951 ± 0.051
CN(C)C(=O)C(CCN1CCC(O)(c2ccc(Cl)cc2)CC1)(c1ccccc1)c1ccccc1,0.892 ± 0.14,0.912 ± 0.033,0.983 ± 0.019,0.982 ± 0.28,0.816 ± 0.16
C[N+](C)(C)CC(=O)O,0.9965 ± 0.005,0.98 ± 0.042,0.926 ± 0.036,0.906 ± 0.1,0.9215 ± 0.0064
CCCC1O[C@@H]2C[C@H]3[C@@H]4CCC5=CC(=O)C=C[C@]5(C)[C@H]4[C@@H](O)C[C@]3(C)[C@]2(C(=O)CO)O1 (stereo not given in full),1.03 ± 0.014,0.938 ± 0.1,0.912 ± 0.015,1.09 ± 0.071,0.81 ± 0.04
Oc1cc2c(cc1O)C(c1ccccc1)CNCC2 (stereo not given),0.981 ± 0.019,0.944 ± 0.05,0.934 ± 0.025,1.08 ± 0.05,1.05 ± 0.064
CN1CCc2cccc3c2[C@H]1Cc1ccc(O)c(O)c1-3,0.957 ± 0.06,1.04 ± 0.088,0.992 ± 0.025,1.1 ± 0.057,0.978 ± 0.088
CC(C)(Oc1ccc(Cl)cc1)C(=O)O,1.04 ± 0.021,1.17 ± 0.057,1.035 ± 0.0071,1.07 ± 0.13,1.1 ± 0.057
CC(C)=CCc1c(O)cc2oc(C)cc(=O)c2c1O,1 ± 0.036,0.981 ± 0.055,1 ± 0.024,0.869 ± 0.15,0.943 ± 0.095
COC(=O)C1=C(C)NC(C)=C(C(=O)OCC(C)C)C1c1ccccc1[N+](=O)[O-] (stereo not given),0.869 ± 0.11,1 ± 0.041,0.905 ± 0.071,0.961 ± 0.24,0.923 ± 0.037
COc1cc(C2Oc3cc([C@H]4Oc5cc(O)cc(O)c5C(=O)[C@@H]4O)ccc3OC2CO)ccc1O (stereo not given in full),1.09 ± 0.042,1.12 ± 0.16,1.02 ± 0.014,0.993 ± 0.081,0.967 ± 0.2
CCCCCCCCCCC[C@@H](C[C@@H]1OC(=O)[C@H]1CCCCCC)OC(=O)[C@H](CC(C)C)NC=O,0.83 ± 0.15,1.03 ± 0.12,0.972 ± 0.018,1.01 ± 0.13,0.933 ± 0.023
CC(=O)Oc1ccc(O)cc1,1.03 ± 0.021,1.08 ± 0.035,1.04 ± 0.014,1.07 ± 0.042,1.035 ± 0.0071
O=C(O)CCNC(=O)c1ccccc1,1.04 ± 0.035,1.035 ± 0.0071,1 ± 0.026,0.972 ± 0.0099,1.005 ± 0.0071
Clc1ccc(CSC(Cn2ccnc2)c2ccc(Cl)cc2Cl)cc1 (stereo not given),1.01 ± 0.015,0.932 ± 0.14,0.954 ± 0.11,0.88 ± 0.035,0.952 ± 0.036
COC(C)c1cccc2nc3c(C(=O)O)cccc3nc12 (stereo not given) [Saphenic acid methylether],1.03 ± 0.052,1.13 ± 0.028,1.04 ± 0.028,0.907 ± 0.1,1.15 ± 0.14
Cc1cc2cc3c(C)cc(=O)oc3c(C)c2o1,1.07 ± 0.021,0.954 ± 0.034,1 ± 0.022,1.14 ± 0.11,0.895 ± 0.037
CN[C@@H]1[C@@H](O[C@H]2O[C@H](CO)[C@@H](N)[C@H](O)[C@H]2O)OC2C[C@@H](N)[C@@H](O[C@H]3[C@H](O)[C@@H](O)[C@H](N)C[C@@H]3N)OC2[C@@H]1O (stereo not given in full),0.893 ± 0.0028,0.952 ± 0.03,0.965 ± 0.037,1.08 ± 0.028,0.88 ± 0.11
COc1ccc2c(c1OC)OC[C@@H](c1ccc(OC)c(OC)c1OC)C2,1.01 ± 0.069,1.1 ± 0.099,1.06 ± 0.035,1.04 ± 0.09,0.961 ± 0.055
O=C(O)c1cc(/N=N/c2ccc(S(=O)(=O)Nc3ccccn3)cc2)ccc1O,0.992 ± 0.0042,1 ± 0.078,1.04 ± 0.057,0.899 ± 0.083,0.837 ± 0.02
CC(=O)Oc1c(-c2ccccc2)oc2c(CC=C(C)C)c3c(c(OC(C)=O)c2c1=O)C=CC(C)(C)O3,1.05 ± 0.057,1.11 ± 0.11,1.02 ± 0.028,0.855 ± 0.044,0.972 ± 0.036
